Mdm2-MdmX inh – inhibitors of human Mdm2/MdmX interaction; O15151+Q00987; SaOS-2 split-luciferase Mdm2/MdmX complementation, luminescence; AID 485346; inhibition, % at 8 µM; actives 3% (n = 330,000);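 active = inhibition of at least 50% at 8 µM in the primary screen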
Target sequence (O15151 whole entry, looked up): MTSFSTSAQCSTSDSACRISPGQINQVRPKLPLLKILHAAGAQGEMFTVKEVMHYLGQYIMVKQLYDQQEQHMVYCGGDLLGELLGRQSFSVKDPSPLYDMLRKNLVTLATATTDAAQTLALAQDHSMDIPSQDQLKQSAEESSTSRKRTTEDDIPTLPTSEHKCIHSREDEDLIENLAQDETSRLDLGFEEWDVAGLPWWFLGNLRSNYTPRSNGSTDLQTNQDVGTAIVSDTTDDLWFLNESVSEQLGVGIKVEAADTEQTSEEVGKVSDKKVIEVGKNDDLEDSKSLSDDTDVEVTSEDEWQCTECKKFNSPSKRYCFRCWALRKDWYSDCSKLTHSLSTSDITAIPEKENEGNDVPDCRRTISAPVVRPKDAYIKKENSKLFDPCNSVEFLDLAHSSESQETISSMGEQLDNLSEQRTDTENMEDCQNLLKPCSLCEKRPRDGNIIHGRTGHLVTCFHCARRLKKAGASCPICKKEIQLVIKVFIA
Target sequence (Q00987 whole entry, looked up): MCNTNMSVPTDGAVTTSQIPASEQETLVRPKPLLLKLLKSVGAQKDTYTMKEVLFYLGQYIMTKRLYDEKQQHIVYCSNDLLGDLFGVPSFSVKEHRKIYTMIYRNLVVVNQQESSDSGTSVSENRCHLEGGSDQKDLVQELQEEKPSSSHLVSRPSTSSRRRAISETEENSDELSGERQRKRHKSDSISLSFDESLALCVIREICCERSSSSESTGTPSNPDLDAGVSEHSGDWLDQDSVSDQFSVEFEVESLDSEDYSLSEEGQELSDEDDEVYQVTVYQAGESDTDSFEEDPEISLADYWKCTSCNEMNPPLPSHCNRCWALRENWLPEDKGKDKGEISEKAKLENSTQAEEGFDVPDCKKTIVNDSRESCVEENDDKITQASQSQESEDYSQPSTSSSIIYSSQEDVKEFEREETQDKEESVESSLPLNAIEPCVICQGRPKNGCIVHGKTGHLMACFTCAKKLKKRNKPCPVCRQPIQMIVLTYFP
CF NFkB block – cystic fibrosis NF-kB activation inhibition | KKLEB NF-kB-GFP reporter, PAF-induced, GFP fluorescence overnight | inhibition, % at 5 µM | actives 0.86% (n = 360,000);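 active = at least 50% inhibition at 5 µM, scaled per plate between neutral and stimulator controls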;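 note: PAF is a Pseudomonas aeruginosa culture filtrate used as stimulus; plate controls were PAF-stimulated DMSO wells for no effect and unstimulated DMSO wells for full effect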
LGR2 inh – Drosophila LGR2 receptor signaling inhibition | HEK293 LGR2, CRE-luciferase, bursicon-stimulated, 4 h | inhibition, % at 9.99 µM | actives 0.35% (n = 380,000);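 active = drop in luminescence signal, shown as inhibition above about 50% in the replicate tests, limit read from the data, passing the limit was not always enough; inconclusive = probably only some replicates passing the limit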;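 note: agonist challenge used bursicon conditioned medium at about half maximal strength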
HSP90 refold inh – HSP90 refolding inhibition in rabbit reticulocyte lysate. AID 1789. inhibition, % at 5.6 µM. actives 0.91% (n = 290,000). luciferase refolding luminescence, 3 h;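 active = inhibition above the screen-wide mean plus 3 SD, computed separately per campaign, cut at about 16% in these data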;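 note: 0% = DMSO wells and 100% = 60 µM geldanamycin wells; inhibitors lower the luminescence because luciferase stays unfolded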
KKLEB cytotox – CF airway cell cytotoxicity counter-screen; KKLEB CF airway cells viability, ATPlite luminescence, overnight; hits give low values; cells stimulated with P. aeruginosa culture filtrate; activity change (cytotoxicity), % at 5 µM; actives 0.36% (n = 360,000); AID 602141;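 active = corrected activity change at or below -50% at 5 µM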
Peg3 promoter – reduces Peg3 promoter-driven luciferase expression in HeLa | actives 1.7% (n = 360,000) | inhibition, % at 20 µM | HeLa PEG-Prom luciferase reporter, luminescence, overnight;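 active = inhibition of at least 50% at 20 µM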
Starred values were filed as active, the others as inactive; ? = inconclusive; / = no result shown. Sampled rows, rich in hits. Any-hit rate of the full collection: about 3.6%.

SMILES	Mdm2-MdmX inh	CF NFkB block	LGR2 inh	HSP90 refold inh	KKLEB cytotox	Peg3 promoter
C[C@H](CO)N1C[C@H](C)[C@@H](CN(C)C(=O)Nc2ccc3c(c2)OCO3)Oc2ccc(NC(=O)CCCCCC(=O)Nc3ccccc3N)cc2C1=O	/	/	3	/	/	/
COc1ccc(C(=O)/C=C/C(=O)N(CC(=O)NCCC(C)C)Cc2cccs2)c(O)c1	/	-20	5	4	-3	105*
COc1ccc(/C=C2\COc3ccccc3C2=O)cc1OC	11	12	-22	4	2	95*
CCc1nc(OCc2ccco2)c2sc3nc4c(cc3c2n1)COC(C)(C)C4	19	22	/	16*	9	4
CCc1nc2ccc(C(=O)Nc3cc(-c4ccccc4)ccc3OC)cn2c1N(CC)CCN(C)C	/	31	-23	/	-12	84*
CCCC(=O)NC1=C(Cl)C(=O)c2ccccc2C1=O	/	17	10	/	16	98*
O=C(CC1CC1)Nc1ccc2c(c1)[C@@H]1C[C@H](CC(=O)N3CCCCC3)O[C@@H](CO)[C@@H]1O2	/	/	-4	/	/	/
COc1ccc(NC(=O)N(Cc2cc3ccc(OC)cc3[nH]c2=O)CC2CCCO2)cc1 (configuration not stated)	32	-19	3	-13	0	18
COc1cc(N)ccc1Nc1c2ccccc2nc2ccccc12	/	-23	/	/	-21	103*
O=C(/C(=C/O)N=Nc1ccccc1)c1ccc(Cl)cc1	35	63*	-89	-1	-29	33
CC(C)NC(=O)N(C)C[C@@H]1Oc2ccc(NS(C)(=O)=O)cc2C(=O)N([C@H](C)CO)C[C@H]1C	/	/	5	/	/	/
CC1(c2ccccc2)CC(C)(C)N2C(=O)/C(=C3\SC(=S)NC3=O)c3cccc1c32 (configuration not stated)	/	61*	10	1	-25	37
CCOC(=O)C1CCN(C2=NC(=O)/C(=C/c3ccc(Cl)cc3)S2)CC1	1	-1	-6	-2	-2	24
C[C@H](CO)N1C[C@H](C)[C@H](CN(C)C(=O)Nc2ccc(F)cc2)OCCCC[C@H](C)Oc2ccc(NC(=O)Nc3ccccc3)cc2C1=O	/	/	59*	/	/	/
CCOC(=O)c1cc([N+](=O)[O-])c([N+](=O)[O-])cc1NC(C)=O	/	60*	-3	-5	-21	109*
N#C[C@H]1[C@H](c2ccccc2C2=CCCCC2)[C@@H](CO)N1S(=O)(=O)c1ccccc1	/	/	68*	/	/	/
C[C@@H]1CN([C@@H](C)CO)C(=O)c2cccc(NS(=O)(=O)c3cccs3)c2O[C@@H]1CN(C)S(=O)(=O)c1cccs1	/	/	2	/	/	/
O=C(CO/N=C/c1ccccc1)N1c2ccccc2Oc2ccccc21	21	26	/	16*	2	12
COCC#Cc1cnc2c(c1)C(=O)N([C@@H](C)CO)C[C@@H](C)[C@@H](CN(C)C(=O)c1ccc3c(c1)OCO3)O2	/	/	-1	/	/	/
Cc1ccc(CC(=O)O/N=C(\N)Cc2ccc([N+](=O)[O-])cc2)cc1	-1	-3	10	2	10	6
COc1ccc(CCN(C)C(=O)c2cc(-c3ccccc3)nc3ccc(C)cc23)cc1OC	2	11	-7	-4	2	2
COc1cc(NC(=O)c2cccc3c(-c4cccnc4)coc23)cc(OC)c1OC	/	10	86*	/	-14	99*
NCC[C@H]1CC[C@H](NS(=O)(=O)Cc2ccccc2)[C@@H](CO)O1	/	/	89*	/	/	/
Cc1nn(-c2ccccc2)c(C)c1C(=O)OCC(=O)N1c2ccccc2NC(=O)C1(C)C	35	2	/	-2	5	59*
CCNC(=O)C[C@H]1CC[C@H]2[C@H](COc3ccc(NC(=O)Cc4cccs4)cc3C(=O)N2C)O1	/	/	-32	/	/	/
SMILES	Mdm2-MdmX inh	CF NFkB block	LGR2 inh	HSP90 refold inh	KKLEB cytotox	Peg3 promoter
Cc1ccc(NC(=O)c2cc(N3C(=O)C=CC3=O)ccc2Cl)cc1C	12	21	9	-2	4	80*
CCOC(=O)c1sc2nc(C)cc(C)c2c1N	-33	-12	/	0	-6	-83
COc1ccc(S(=O)(=O)Nc2ccc3c(c2)C(=O)N([C@H](C)CO)C[C@@H](C)[C@@H](CN(C)C(=O)Nc2ccc(C(F)(F)F)cc2)O3)cc1	/	/	16	/	/	/
CCOc1ccc(C(=O)N2CCCC2)cc1	20	-4	-1	-1	5	-5
CC(Cl)C(=O)N1c2ccccc2CCc2ccccc21 (configuration not stated)	9	-4	2	-1	-10	26
CS(=O)(=O)c1nc(-c2ccc(F)cc2)cc(C(F)(F)F)n1	/	92*	37	2	-96*	106*
COc1ccc(CNC(=O)C[C@@H]2C[C@H]3c4cc(NC(=O)CN(C)C)ccc4O[C@H]3[C@H](CO)O2)cc1	/	/	-1	/	/	/
CC(C)NC(=O)N1C[C@H]2[C@@H](c3ccccc31)[C@@H](CO)N2C(=O)c1ccncc1	/	/	-5	/	/	/
O=C(NCC[C@@H]1CC[C@H](NS(=O)(=O)c2ccc(Cl)cc2)[C@H](CO)O1)Nc1ccc(F)cc1	/	/	-2	/	/	/
Cc1cccc(-c2nc3cc(NC(=O)C4CCCO4)ccc3o2)c1 (configuration not stated)	/	-8	59*	5	-10	-79
CCn1c2c(c(=N)c3c1CCC3)CCCC2	38	8	2	-1	2	16
COCC(=O)Nc1ccc2c(c1)[C@@H]1C[C@@H](CC(=O)NCc3ccc(OC)cc3)O[C@H](CO)[C@@H]1O2	/	/	10	/	/	/
COc1cccc(-c2cc(-c3cccnc3)c(C#N)c(N)n2)c1	22	-15	-6	-7	-9	-18
C=CCn1c(C)cc(C(=O)Cn2ncc(Cl)c(Cl)c2=O)c1C	/	88*	/	1	-54*	101*
CCC(=O)NC(c1ccco1)c1cc(Br)c2cccnc2c1O (configuration not stated)	/	-8	4	/	19	50
Oc1cccc(/C=C/c2ccc3cccc(O)c3n2)c1	-91	-8	-3	6	-8	-205
Cc1nn(C)c(=O)n1N(C)c1ncc(C(F)(F)F)cc1Cl	-1	-4	8	2	-25	67*
Cn1cc(CN2CCC(C(=O)NC(c3ccc(F)cc3)c3ccc4ccccc4n3)CC2)c2ccccc21 (configuration not stated)	/	7	21	/	0	101*
Cc1ccccc1N1CCN(CC(=O)Nc2nc(C)c(C(=O)N(C)C)s2)CC1	3	3	6	1	0	11

Assay outcomes as filed in PubChem BioAssay.
